Sampled rows, rich in hits. Any-hit rate of the full collection: about 3%.
TRAIL sens C8: sensitizes caspase-8 expressing cells to TRAIL; NB7+C8 cells + TRAIL, ATPlite viability luminescence; inhibition (viability loss, TRAIL sensitization), % at 10 µM; 360,000 compounds, 1% hits; AID 624354;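 active = compounds causing at least 50% loss of cell viability in the single-dose screen, relative to plate controls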
PPC-1+TRAIL kill: compounds killing PPC-1 cancer cells with TRAIL present (potentiator screen, no TRAIL-free arm). cell killing (% activity), % at 4 µM or 5 µM. PPC-1 cells + TRAIL, ATPLite viability luminescence. 220,000 compounds, 0.41% hits;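 active = cell killing above 50% in the first pass at 4 µM, then a duplicate retest at 5 µM averaging 50% or more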
SENP8 block-1: inhibitors of human SENP8 protease; purified SENP8, Z-RLRGG-aminoluciferin cleavage, luminescence; inhibition, % at 10 µM; 330,000 compounds, 1.2% hits; AID 2540; in the data active = inhibition above about 50%
SENP8 block-2: blocks human SENP8 cleavage of Nedd8 substrate; Q96LD8; recombinant SENP8, Nedd8 substrate fluorescence; inhibition, % at 20 µM; 360,000 compounds, 0.64% hits; AID 602440; in the data active = inhibition mostly above about 40%, no sharp cut-off; inactive = mostly below about 27%
SENP7 block: inhibitors of human SENP7 protease; Q9BQF6; recombinant SENP7, Z-RLRGG-aminoluciferin luminescence, 40 min; 330,000 compounds, 1.5% hits; inhibition, % at 5 µM;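 active = inhibition above about 50% at the single test dose, limit read from the data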
SENP6 inh: inhibitors of human SENP6 protease; 330,000 compounds, 1.8% hits; inhibition, % at 10 µM; Q9GZR1; Recombinant SENP6 catalytic domain, aminoluciferin luminescence;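 active = inhibition above about 50% at the single tested dose, limit read from the data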
Target sequence (Q9GZR1 628-1112 limits assumed): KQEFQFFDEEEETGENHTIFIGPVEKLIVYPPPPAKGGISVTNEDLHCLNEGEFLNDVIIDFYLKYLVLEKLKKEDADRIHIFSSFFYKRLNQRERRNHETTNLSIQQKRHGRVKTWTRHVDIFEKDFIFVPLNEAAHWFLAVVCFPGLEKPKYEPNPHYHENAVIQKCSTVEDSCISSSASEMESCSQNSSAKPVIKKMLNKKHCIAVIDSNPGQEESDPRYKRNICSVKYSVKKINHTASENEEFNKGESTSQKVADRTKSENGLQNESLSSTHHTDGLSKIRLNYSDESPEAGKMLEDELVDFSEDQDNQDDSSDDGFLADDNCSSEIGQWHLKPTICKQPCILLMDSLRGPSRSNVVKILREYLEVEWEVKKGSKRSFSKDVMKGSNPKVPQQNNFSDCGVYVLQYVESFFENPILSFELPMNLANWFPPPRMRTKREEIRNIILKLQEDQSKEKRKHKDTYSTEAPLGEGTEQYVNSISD
SENP8 confirm: confirmation of human SENP8 protease inhibitors. shares compounds with SENP7 block. Recombinant SENP8, Z-RLRGG-aminoluciferin luminescence, 60 min. inhibition, % at 12.5 µM. 6,200 compounds, 40% hits. AID 488912;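 active = mean inhibition across replicates above about 50%, limit read from the data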
SENP6 confirm: confirmation of human SENP6 protease inhibitors. 6,200 compounds, 58% hits. shares compounds with SENP7 block. inhibition, % at 12.5 µM. recombinant SENP6, Z-RLRGG-aminoluciferin luminescence. AID 488915
SENP7 confirm: confirmation of human SENP7 protease inhibitors | shares compounds with SENP7 block | AID 488917 | 6,200 compounds, 69% hits | inhibition, % at 12.5 µM | recombinant SENP7, Z-RLRGG-aminoluciferin luminescence, 40 min
Casp3 select: selectivity test for SENP inhibitors: human caspase-3 inhibition; shares compounds with SENP7 block; purified caspase-3, Z-DEVD-aminoluciferin luminescence, 60 min; inhibition, % at 12.5 µM; 6,200 compounds, 60% hits;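 active = mean inhibition above about 50%, limit read from the data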
Target sequence (P42574 28-227 limits assumed): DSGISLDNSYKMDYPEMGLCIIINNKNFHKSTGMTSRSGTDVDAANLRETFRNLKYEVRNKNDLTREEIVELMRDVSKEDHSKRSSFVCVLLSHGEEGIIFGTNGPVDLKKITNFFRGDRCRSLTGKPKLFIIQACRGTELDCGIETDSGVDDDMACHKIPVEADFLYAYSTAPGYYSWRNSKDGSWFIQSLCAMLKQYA
SENP luc ctr: luminescence interference (SENP counter-screen). shares compounds with SENP7 block. Pre-incubated SENP8/Z-RLRGG-aminoluciferin, luciferase luminescence interference. inhibition, % at 12.5 µM. 6,200 compounds, 39% hits;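 active = mean inhibition above about 50% when retested at one dose, limit read from the data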
Each line names hits and unclear results; the compound was inactive in the other large screens (follow-up assays come after a bar, where shown).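 Rule for the calls, unless noted: active = mean inhibition above about 50% in the one-dose retest (limit read from the data); inactive = the rest.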

Cn1nnnc1NCc1ccccc1F	none (no result: PPC-1+TRAIL kill)
N#Cc1c(C(F)(F)F)cc(-c2cccc(Cl)c2)[nH]c1=O	SENP8 block-1 78.4, SENP6 inh 73.6 | SENP8 confirm 90.9 | SENP6 confirm 91.1 | SENP7 confirm 95.5 | Casp3 select 74.5 | SENP luc ctr 88.7
CCCCSc1ncc(C(=O)OCC)c(N)n1	none
O=C(Nc1ccccn1)c1ccc2c(c1)OCCO2	TRAIL sens C8 56, SENP8 block-1 61, SENP7 block 80 (no result: PPC-1+TRAIL kill) | SENP8 confirm inactive | SENP6 confirm 70 | SENP7 confirm 92 | Casp3 select 89 | SENP luc ctr 72
O=C1c2cccc3cccc(c23)C(=O)N1Cc1cccnc1	none
O=[N+]([O-])c1ccc(N/N=C/c2cccc(O)c2O)c(S(=O)(=O)N2CCOCC2)c1	none
Nc1nc(-c2ccccc2)nc2sc3c(c12)CCCC3	TRAIL sens C8 76.2, PPC-1+TRAIL kill 54.7, SENP8 block-1 57.8, SENP7 block 75.2, SENP6 inh 84.3 | SENP8 confirm inactive | SENP6 confirm 69.6 | SENP7 confirm 89.5 | Casp3 select inactive | SENP luc ctr inactive
COc1cccc(NC(=O)COc2ccc(C(=S)N3CCN(C)CC3)cc2OC)c1	none (no result: PPC-1+TRAIL kill)
CCn1c(C)cc(C=C2C(=O)c3ccccc3C2=O)c1C	none (no result: SENP8 block-1, SENP7 block, SENP6 inh)
O=C(Nc1cccc(O)c1)c1cc(-c2ccccc2Cl)on1	TRAIL sens C8 70.2, SENP8 block-1 93.2, SENP7 block 95.1, SENP6 inh 96.9 (no result: PPC-1+TRAIL kill) | SENP8 confirm inactive | SENP6 confirm 94.2 | SENP7 confirm 100.6 | Casp3 select 86.9 | SENP luc ctr 93.9
O=C(CSc1nc2ccc(Nc3nc(N4CCOCC4)nc(N4CCOCC4)n3)cc2s1)Nc1ccccc1F	none (no result: PPC-1+TRAIL kill)
O=C(OCC(=O)N1CCc2ccccc21)c1ccccc1F	SENP6 inh 58.1 (no result: PPC-1+TRAIL kill) | SENP8 confirm inactive | SENP6 confirm inactive | SENP7 confirm 75.6 | Casp3 select 64.3 | SENP luc ctr inactive
Cc1ccc2c(c1)C(N1CCCC1=O)CC(c1ccco1)N2 (stereo unspecified)	TRAIL sens C8 47.6, SENP8 block-1 95.4, SENP6 inh 93.8 | SENP8 confirm inactive | SENP6 confirm 81.7 | SENP7 confirm 100.4 | Casp3 select 95.1 | SENP luc ctr inactive
Cn1ccc(C(=O)Nc2ccc(Br)cc2Br)n1	SENP6 inh 66 | SENP8 confirm inactive | SENP6 confirm inactive | SENP7 confirm 65 | Casp3 select 54 | SENP luc ctr inactive
CCC(=O)c1cc(F)c(N2CCN(S(=O)(=O)c3ccccc3)CC2)cc1C	SENP7 block 52 | SENP8 confirm inactive | SENP6 confirm inactive | SENP7 confirm inactive | Casp3 select inactive | SENP luc ctr inactive
C/C(=N\OC(=O)NC(C)C)c1sc(-c2ccc(Cl)cc2)nc1C	SENP7 block 59.1 | SENP8 confirm 53.0 | SENP6 confirm 59.5 | SENP7 confirm 84.2 | Casp3 select 74.4 | SENP luc ctr 51.0
CC(C)(C)c1ccc(C(=O)Nc2ccccc2Cl)cc1	SENP8 block-1 70, SENP7 block 76, SENP6 inh 80 | SENP8 confirm inactive | SENP6 confirm 76 | SENP7 confirm 94 | Casp3 select 60 | SENP luc ctr 61
Cc1ccc(S(=O)(=O)n2ccc3c(OCCOCCSCC(NC(=O)OC(C)(C)C)C(=O)O)cccc32)cc1 (stereo unspecified)	none (no result: PPC-1+TRAIL kill)
O=c1c2ccccc2c(C=NCc2ccccn2)c(O)n1-c1ccccc1Cl	none
Cc1occc1C(=O)N/N=C/C(Br)=C\c1ccccc1	SENP8 block-1 90.9, SENP7 block 95.6, SENP6 inh 91.7 | SENP8 confirm 90.7 | SENP6 confirm 94.9 | SENP7 confirm 101.1 | Casp3 select 89.7 | SENP luc ctr 60.6
O=C(O)c1ccc(N/N=C/c2cccc(F)c2)cc1	SENP8 block-1 97, SENP7 block 84, SENP6 inh 100 | SENP8 confirm 100 | SENP6 confirm 100 | SENP7 confirm 104 | Casp3 select 98 | SENP luc ctr 99
Cc1cc(C(=O)N/N=C2\CC(=O)c3ccccc32)c(C)n1-c1ccc(F)cc1	SENP8 block-2 79, SENP6 inh 73 | SENP8 confirm inactive | SENP6 confirm inactive | SENP7 confirm inactive | Casp3 select 51 | SENP luc ctr inactive
O=C(Nc1ccccn1)c1ccc2c(c1)OCO2	SENP8 block-1 52, SENP7 block 73 | SENP8 confirm inactive | SENP6 confirm 66 | SENP7 confirm 92 | Casp3 select 90 | SENP luc ctr 70
C#CCNC(=O)c1ccc(OCc2ccccc2)cc1Cl	SENP8 block-1 63.4, SENP7 block 64.4, SENP6 inh 75.1 | SENP8 confirm 69.8 | SENP6 confirm 66.9 | SENP7 confirm 87.0 | Casp3 select 80.0 | SENP luc ctr 69.4
O[C@@H]1CN(Cc2ccccc2Cl)CC[C@H]1N1CCOCC1	none (no result: PPC-1+TRAIL kill)
Cc1cc(=O)n2[nH]c(SCc3ccc(Cl)cc3)nc2n1	SENP6 inh 52 | SENP8 confirm inactive | SENP6 confirm inactive | SENP7 confirm 69 | Casp3 select 65 | SENP luc ctr inactive
CC(=O)Nc1ccc(-c2csc(NC(=O)C3=COCCO3)n2)cc1	none (no result: PPC-1+TRAIL kill)
COc1ccc(/C=C/C(=O)c2sc(-c3ccc(Cl)cc3)nc2C)cc1	none (no result: TRAIL sens C8, SENP8 block-1, SENP8 block-2, SENP7 block, SENP6 inh)
O=S(=O)(CCc1nc2ccccc2[nH]1)c1ccc(Cl)cc1	none
Oc1c(Cl)cc(CN2CCOCC2)c2cccnc12	none (no result: PPC-1+TRAIL kill)
COc1ccc2c(c1)CCCC21NC(=O)N(CC(=O)N2CC(C)OC(C)C2)C1=O (stereo unspecified)	none (no result: PPC-1+TRAIL kill)
CCc1cccc(NC(=S)Nc2cccc3ccccc23)c1	SENP6 inh 78 (no result: PPC-1+TRAIL kill) | SENP8 confirm inactive | SENP6 confirm inactive | SENP7 confirm inactive | Casp3 select inactive | SENP luc ctr inactive
Cc1cccc(NC(=O)c2ccc3c(c2)OCCO3)n1	SENP8 block-1 59, SENP7 block 83, SENP6 inh 78 (no result: PPC-1+TRAIL kill) | SENP8 confirm inactive | SENP6 confirm 75 | SENP7 confirm 92 | Casp3 select 89 | SENP luc ctr 76
CCOc1ccc(NC(=O)CN2CCc3ccccc3C2)cc1	none (no result: PPC-1+TRAIL kill)
Cc1ccc(C(=O)NCC(=O)OCn2nnc3ccccc3c2=O)cc1	none (no result: PPC-1+TRAIL kill)
CC(C)Oc1ccc(C(=O)Nc2ccc([N+](=O)[O-])cc2)cc1	SENP7 block 86, SENP6 inh 61 | SENP8 confirm inactive | SENP6 confirm inactive | SENP7 confirm inactive | Casp3 select inactive | SENP luc ctr inactive
COc1ccc(O)c(-c2cc(-c3ccc(F)cc3)n[nH]2)c1	SENP6 inh 56 (no result: PPC-1+TRAIL kill) | SENP8 confirm 62 | SENP6 confirm 59 | SENP7 confirm 78 | Casp3 select inactive | SENP luc ctr 68
C=CCNc1ncnc2c1ncn2[C@H]1CN(CCOC)C[C@@H](CO)O1	none (no result: PPC-1+TRAIL kill, SENP8 block-1, SENP7 block, SENP6 inh)
C/C(=N\NC(=O)COc1ccccc1)c1ccc(O)cc1	none
CCOC(=O)C1C(c2cc(OC)c(OC)c(OC)c2)NC(=S)NC1(O)C(F)(F)F (stereo unspecified)	none
